The text below walks through data of PubChem BioAssay (EPA / NIEHS).

Results filed as inconclusive are left out. The source made the active and inactive calls. Rule for the calls, unless noted: active = hit-call score of the fitted dose curve at least 0.9, where 1 is the maximum; inconclusive = response in the unintended direction; inactive = score below 0.9.

Assay [1] is described as follows: TOX21_p53_BLA_p2_viability: Viability Assessment in the Tox21 HCT-116 p53 Agonism Beta-lactamase Assay, Phase 2 (AID 2283591).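 Note: compound exposure lasted 16 h at 37 °C; actives lower the ATP signal meaning cytotoxicity.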 The essentials:
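HCT-116 p53-bla cells (4000/well) rested 5 h at 37C, then received compounds in DMSO (217-fold dilution) for 16 h at 37C, 5% CO2. After the CCF4 read, CellTiter-Glo was added; ATP luminescence was read after 30 min at room temperature.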

Assay [2] in a line: TOX21_p53_BLA_p3_viability: Viability Assessment in the Tox21 HCT-116 p53 Agonism Beta-lactamase Assay, Phase 3 (AID 2283593).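 Note: cells exposed to compound for 16 h before reading.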 The essentials: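 HCT-116 cells (4000/well) rested 5 h at 37C, then got DMSO compounds by pin tool (217-fold dilution) for 16 h at 37C, 5% CO2. After the bla read, CellTiter-Glo was added and luminescence read at 30 min, room temperature.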
Assay [3] concerns the target Cellular tumor antigen p53 (Homo sapiens) (UniProt P04637). The assay is described as follows: TOX21_p53_BLA_p3_ratio: Tox21 HCT-116 p53 Agonism Beta-lactamase Assay, Ratio, Phase 3 (AID 2283596). The essentials: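 Cells were seeded at 4000/well, rested 5 h at 37C, then dosed with DMSO compound solutions (217-fold dilution) for 16 h. CCF4-AM substrate was loaded for 2 h at room temperature, and the 460/530 nm emission ratio was fitted for gain of signal versus DMSO.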

The target is the same in assay [4]. The assay is described as follows: TOX21_p53_BLA_p5_ratio: Tox21 HCT-116 p53 Agonism Beta-lactamase Assay, Ratio, Phase 5 (AID 2283599). The essentials:
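HCT-116 cells carrying a p53-inducible beta-lactamase reporter were seeded at 4000 cells/well and dosed after 5 h with compound in DMSO (217-fold dilution). After 16 h at 37C, CCF4-AM substrate was added for 2 h, and the 460/530 nm emission ratio was scored as gain-of-signal versus DMSO.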

For assay [5] the target is unchanged. The assay is described as follows: TOX21_p53_BLA_p4_ratio: Tox21 HCT-116 p53 Agonism Beta-lactamase Assay, Ratio, Phase 4 (AID 2283601). The essentials:
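HCT116 cells carrying an inducible beta-lactamase reporter were plated at 4000 cells/well, rested 5 h, then exposed to compounds in DMSO (217-fold dilution) for 16 h at 37C. CCF4-AM substrate was loaded 2 h at room temperature; 460/530 nm emission ratio scored gain-of-signal versus DMSO.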

A short description of assay [6]: TOX21_p53_BLA_p5_viability: Viability Assessment in the Tox21 HCT-116 p53 Agonism Beta-lactamase Assay, Phase 5 (AID 2283600). The essentials:
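Viability came from CellTiter-Glo ATP luminescence, read after 30 min at room temperature. Before this, HCT-116 p53-bla cells (4000/well) had 16 hours of compound exposure at 37C, with DMSO stocks diluted 217-fold on transfer.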

Assay [7] is described as follows: CCTE_Harrill_HTTr_Viability_MCF7: CCTE's 6-hour Cell Viability Assessment for the High-Throughput Transcriptomics (HTTr) Platform, in MCF-7 cells cultured in DMEM + 10% fetal bovine serum, Harrill Lab (AID 2284010; active = hit-call score of the fitted dose curve at least 0.9, where 1 is the maximum; inactive = score below 0.9). The essentials: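 PI exclusion, high-content imaging; 8-pt dilution series, 6 h exposure; bidirectional fit vs DMSO (neg. ctrl/baseline); gain of signal = loss of membrane integrity.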

The nature of assay [8]: CCTE_Harrill_HTTr_Apoptosis_MCF7: CCTE's 6-hour Apoptosis Assessment for the High-Throughput Transcriptomics (HTTr) Platform, in MCF-7 cells cultured in DMEM + 10% fetal bovine serum, Harrill Lab (AID 2284011; active = hit-call score of the fitted dose curve at least 0.9, where 1 is the maximum; inactive = score below 0.9). The essentials:
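High-content imaging of CellEvent Caspase 3/7 Green signal follows a six-hour exposure, with eight concentrations per chemical. MCF-7 cells grown in DMEM plus 10% fetal bovine serum; activity fitted in both directions against DMSO.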

A short description of assay [9]: TOX21_p53_BLA_p4_viability: Viability Assessment in the Tox21 HCT-116 p53 Agonism Beta-lactamase Assay, Phase 4 (AID 2283597).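 Note: hits lower the luminescence signal meaning cytotoxicity.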 The essentials: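 Cytotoxicity as reduced cellular ATP (CellTiter-Glo luminescence, 30 min room temperature), measured in the same wells following the CCF4 FRET p53 reading. Human HCT-116 cells received compounds in DMSO (217-fold dilution) for 16 h.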

A short description of assay [10]: CCTE_Harrill_HTTr_CellCount_MCF7: CCTE's Cell Proliferation Assessment for the High-Throughput Transcriptomics (HTTr) Platform, Harrill Lab (AID 2284012).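 Note: count of Hoechst-stained nuclei per well by high-content imaging in MCF-7 cells; cells exposed to compound for six hours; intended direction is loss of nuclei count meaning fewer cells.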 The procedure, abridged: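 Readout: Hoechst nuclear count by high-content imaging. MCF-7, 8-point dilution series, 6 h exposure. Bidirectional fit vs DMSO baseline.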

The AC50 is the concentration at which the activity in the assay is half-maximal.

Cellular tumor antigen p53 (Homo sapiens), sequence (P04637 whole entry, looked up): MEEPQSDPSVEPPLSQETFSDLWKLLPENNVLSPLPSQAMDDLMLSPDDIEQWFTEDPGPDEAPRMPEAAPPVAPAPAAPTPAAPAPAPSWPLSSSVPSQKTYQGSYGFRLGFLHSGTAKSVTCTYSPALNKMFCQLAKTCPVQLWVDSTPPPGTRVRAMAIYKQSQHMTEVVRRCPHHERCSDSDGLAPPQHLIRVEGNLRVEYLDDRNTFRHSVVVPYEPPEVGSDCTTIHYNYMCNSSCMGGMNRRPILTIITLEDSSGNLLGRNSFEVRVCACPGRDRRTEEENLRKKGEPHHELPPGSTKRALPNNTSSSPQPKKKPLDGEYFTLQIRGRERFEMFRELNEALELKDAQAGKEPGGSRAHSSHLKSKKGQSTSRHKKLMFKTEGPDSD

Regarding `CSCCC(N)C(=O)O` (configuration not stated), the result in assay [1], in assay [2], in assay [3], in assay [4] and in assay [5] was inactive.
For the compound `NC(Cc1ccc(Cl)cc1)C(=O)O` (configuration not stated), the call in [1], in [2], in assay [3] and in assay [5] was inactive.
Regarding `Brc1c(NC2=NCCN2)ccc2nccnc12`, the compound was classed as inactive in assay [1], in [2], in assay [3], in [4], in assay [6] and in assay [5].
As for `COCC(=O)Nc1c(I)c(C(=O)NCC(O)CO)c(I)c(C(=O)N(C)CC(O)CO)c1I` (configuration not stated), the compound was classed as inactive in [1], in [2], in assay [3], in [6] and in assay [5].
`Cc1cccc2nccnc12`: the call in assay [1], in assay [2], in [3], in [4] and in assay [5] was inactive.
As for `NS(=O)(=O)c1cc(C2(O)NC(=O)c3ccccc32)ccc1Cl` (configuration not stated), the outcome in assay [1], in [2], in assay [3], in assay [4], in assay [6] and in [5] was inactive.
In the case of `CCOC(=O)Cn1c(=O)sc2cccc(Cl)c21`, the call in [1], in assay [2], in [3], in assay [4], in [6] and in assay [5] was inactive.
For the compound `CC(COC(=O)c1ccccc1)OC(=O)c1ccccc1` (configuration not stated), the compound was classed as inactive in assay [1], in [2], in [3], in assay [4], in assay [6] and in [5].
For `C[n+]1ccccc1/C=N/O`, the result in assay [1], in assay [2], in assay [3] and in assay [6] was inactive.
Take `CCCCCCC(=O)O[C@H]1CC[C@H]2[C@@H]3CCc4cc(O)ccc4[C@H]3CC[C@]12C`: the call in assay [1], in assay [2], in assay [3], in [6] and in [5] was inactive.
For the compound `NCC1CCC(C(=O)O)CC1` (configuration not stated), the compound was called inactive in assay [1], in assay [2], in assay [3], in [4] and in assay [5].
As to `COc1cc(OC)cc(OC)c1`, the call in assay [1], in [2], in assay [3], in [4], in assay [6] and in assay [5] was inactive.
With `O=C(O)c1ccccc1Cl`, the call in [1], in assay [2], in [3], in assay [4], in assay [6] and in assay [5] was inactive.
`CCCc1nn(C)c2c(=O)[nH]c(-c3cc(S(=O)(=O)N4CCN(C)CC4)ccc3OCC)nc12`: the compound was called inactive in [1], in [2], in assay [3] and in assay [6].
Regarding `Nc1c(CC(=O)O)cccc1C(=O)c1ccc(Br)cc1`, the compound was called inactive in assay [1], in [2], in [3], in [5], in assay [7] and in [8].
As to `CC(=O)CCCCn1c(=O)c2c(ncn2C)n(C)c1=O`, the compound was called inactive in [1], in assay [2], in assay [9], in assay [4], in assay [6] and in assay [5]. Besides, the result in assay [7], in assay [8] and in assay [10] was inactive.
On to `CN(C)CCOC1=Cc2ccccc2Sc2ccc(Cl)cc21`, for which the compound was classed as inactive in [1] and in assay [2]. In [9], the AC50 was 35.4 µM (active).
`NC12CC3CC(CC(C3)C1)C2`: the result in assay [1], in assay [2], in assay [9], in assay [4], in assay [6] and in assay [5] was inactive.
With `NC(=O)CCCCC1CCSS1` (configuration not stated), the result in assay [1], in [2], in [9] and in assay [4] was inactive.
With `OCCN(CCO)CCN(CCO)CCO`, the compound was classed as inactive in assay [1], in assay [2], in [9], in [4] and in assay [6].
As to `O=[N+]([O-])c1ccc(F)cc1F`, the compound was called inactive in assay [1], in assay [2], in assay [9], in assay [4] and in [6].
With `CCN1CCOCC1`, the result in assay [1], in [2], in assay [9], in assay [4] and in assay [6] was inactive.
Regarding `Cc1cc(-c2ccc(N=Nc3c(S(=O)(=O)O)cc4cc(S(=O)(=O)O)cc(N)c4c3O)c(C)c2)ccc1N=Nc1c(S(=O)(=O)O)cc2cc(S(=O)(=O)O)cc(N)c2c1O`, the call in [1] and in assay [6] was inactive. Further, the AC50 in assay [2] was 16.3 µM (active); in assay [9], 20.6 µM (active).
For the compound `O=C(O)/C=C/C(O)c1ccc(Cl)cc1` (configuration not stated), the compound was classed as inactive in assay [1], in [2], in assay [9], in assay [4], in assay [6] and in assay [5].
Consider `c1ccc(CC2=NCCN2)cc1`, for which the call in assay [1], in assay [2], in assay [9] and in assay [4] was inactive.
Consider `c1cc(CN2CCCCC2)cc(OCCCNc2nc3ccccc3s2)c1`, for which the outcome in [1], in assay [2], in [9] and in [6] was inactive.
Regarding `CCCCCCCCCCCCCCCC(=O)OC[C@@H](NC(=O)C(Cl)Cl)[C@H](O)c1ccc([N+](=O)[O-])cc1`, the compound was classed as inactive in assay [1], in assay [2], in assay [9] and in assay [6].
`CC(C(O)c1ccc(O)cc1)N1CCC(Cc2ccccc2)CC1` (configuration not stated): the outcome in assay [1], in assay [2], in assay [9] and in assay [4] was inactive.
